# Results taken from PMC4336329 (PLoS ONE, 2015).
# About 2,200 (0.71%) of roughly 310,000 compounds showed an effect of 50% or more. The effect is printed as a negative number. Only a selection was taken, and strong results are over-represented in it overall.
# Target: human ether-à-go-go-related gene (hERG) potassium channel (human, UniProt Q12809)
# Assay: primary screen, population patch clamp on CHO cells stably expressing hERG; higher = less effect of the substance
# Method: Briefly, Chinese hamster ovary (CHO) cells stably expressing the hERG channel were dislodged from tissue culture flasks and dispensed into PPC plates. […] During the recording, background leak currents were estimated by a 100 ms step to -80 mV from an initial holding potential of -70 mV and subtracted from the subsequent current measurement. The campaign was conducted in two phases using slight differences in recording protocol. In the first phase, the initial voltage pulse used a 100 ms step to -30 mV from a holding potential of -70 mV, a 2 s conditioning step to +25 mV, and a 2 s test step to -30 mV. During the second phase of the screen, the potential during the conditioning step was raised to +45 mV. In both phases of the campaign, a secondary voltage pulse was applied using the same parameters as the second phase initial pulse. The initial and secondary pulses were applied in the absence of compound, and upon application of 1 μM and 10 μM test concentrations. Small molecule effects on hERG current density were quantified by […].
# Sequence of human ether-à-go-go-related gene (hERG) potassium channel (Q12809 whole entry, looked up): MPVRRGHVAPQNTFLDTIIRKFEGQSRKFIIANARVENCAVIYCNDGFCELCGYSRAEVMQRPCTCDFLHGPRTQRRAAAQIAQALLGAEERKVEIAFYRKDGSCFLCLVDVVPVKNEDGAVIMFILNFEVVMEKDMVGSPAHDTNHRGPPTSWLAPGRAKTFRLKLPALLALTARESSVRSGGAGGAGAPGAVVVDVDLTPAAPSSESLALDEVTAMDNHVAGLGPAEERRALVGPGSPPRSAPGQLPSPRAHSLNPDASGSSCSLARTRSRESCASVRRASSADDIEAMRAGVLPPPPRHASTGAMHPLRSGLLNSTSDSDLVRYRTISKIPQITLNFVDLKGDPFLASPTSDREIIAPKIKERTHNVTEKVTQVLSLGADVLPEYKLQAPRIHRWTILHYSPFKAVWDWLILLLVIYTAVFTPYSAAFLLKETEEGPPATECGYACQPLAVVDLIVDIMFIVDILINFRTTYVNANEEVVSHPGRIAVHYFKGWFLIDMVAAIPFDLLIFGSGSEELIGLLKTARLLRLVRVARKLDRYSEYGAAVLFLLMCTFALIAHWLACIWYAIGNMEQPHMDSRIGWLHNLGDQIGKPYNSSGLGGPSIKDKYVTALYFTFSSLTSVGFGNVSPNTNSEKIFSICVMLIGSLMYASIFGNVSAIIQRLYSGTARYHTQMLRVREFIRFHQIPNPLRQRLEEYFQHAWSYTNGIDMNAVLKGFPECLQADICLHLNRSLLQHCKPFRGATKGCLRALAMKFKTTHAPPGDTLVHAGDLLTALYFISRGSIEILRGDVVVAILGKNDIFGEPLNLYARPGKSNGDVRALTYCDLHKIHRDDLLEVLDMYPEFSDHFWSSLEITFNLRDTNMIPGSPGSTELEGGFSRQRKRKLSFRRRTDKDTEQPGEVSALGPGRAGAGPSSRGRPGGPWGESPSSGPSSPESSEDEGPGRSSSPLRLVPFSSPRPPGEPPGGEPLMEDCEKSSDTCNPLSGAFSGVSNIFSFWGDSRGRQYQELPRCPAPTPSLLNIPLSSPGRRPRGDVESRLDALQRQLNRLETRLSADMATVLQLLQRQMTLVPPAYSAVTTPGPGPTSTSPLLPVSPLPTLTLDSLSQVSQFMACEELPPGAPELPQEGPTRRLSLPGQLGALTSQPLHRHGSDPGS
row,SMILES,"hERG current change (%, negative = inhibition) at 1uM [%]"
1,[O-][Cl+3]([O-])([O-])[O-].c1ccc(-c2cc(-c3ccccc3)[n+](-c3ccccc3)c(-c3ccccc3)c2)cc1,-27.7
2,CCN(CC)C(=O)Cn1cc(S(=O)(=O)CC(=O)N2CCOCC2)c2ccccc21,7.45
3,CCC(=O)Nc1ccc2c(c1)nc(CCN1CCC(C)CC1)n2C,12.3
4,Cn1c(=O)[nH]c(=O)c2c1nc(SCCN1CCOCC1)n2CCCc1ccccc1,-6.15
5,COc1ccc(OC)c(-c2csc(N(Cc3ccco3)C(=O)c3cccs3)n2)c1,-0.179
6,Cc1ccc2nc3c(cc(C(=O)NC4CCCCC4)c(=N)n3C3CCCCC3)c(=O)n2c1,-72.7
7,O=C1c2ccccc2C(=O)N1CCCc1nc(-c2ccccn2)no1,-4.38
8,Cc1ccsc1C(=O)C1CCCN(Cc2cnc(N)nc2)C1 (centres unmarked),4.23
9,Cc1ccc(/C=C(\NC(=O)c2ccccc2)C(=O)NCCN2CCOCC2)o1,1.36
10,COc1ccc(CCN(C(=O)/C=C/C(=O)O)C2CC(=O)N(c3ccccc3)C2=O)cc1 (centres unmarked),8.45
11,CC(C)=CC(=O)N1CCCC(N2CCN(c3ccc(F)cc3)CC2)C1 (centres unmarked),19.1
12,Cc1ccc(N2C(=O)N(CC(=O)Nc3ccc(C)cc3C)C(=O)C2C)cc1 (centres unmarked),7.69
13,Cc1cc2c(cc(C(=O)OCC(=O)NCc3ccco3)n2C)s1,6.5
14,Cc1cccc(NS(=O)(=O)c2cccc(C(=O)NCC3(N4CCCCC4)CCCCC3)c2)c1,-45.1
15,Cc1cccc([C@@H]2[C@@H]3C(=O)N(Cc4ccccc4)C(=O)[C@@H]3[C@]3(Cc4ccccc4)C(=O)N(c4cccc(F)c4)C(=O)N23)c1,9.13
16,CCOc1ccc(C(=O)c2cnc3ccccc3c2N2CCN(CC)CC2)cc1,-43.9
17,Cc1ccc(-c2nc(CS(=O)(=O)CC(=O)NCCN3CCCC3)c(C)o2)cc1,7.76
18,O=C(COC(=O)c1cc[n+]([O-])cc1)Nc1cc([N+](=O)[O-])ccc1Cl,13.7
19,Cn1cnnc1SCC(=O)Nc1sc2c(c1C(N)=O)CCC2,13.3
20,Cc1ccc(CN2CCN(Cc3cccc4nccnc34)CC2CCO)cc1 (centres unmarked),-53.3
21,O=C(Nc1ccc2c(c1)C(=O)OC2)c1ccc(Cl)cc1Cl,3.09
22,Cc1cc(OC(C)C(=O)NCCCn2ccnc2)c2c(C)c(C)c(=O)oc2c1 (centres unmarked),-51.6

row,SMILES,"hERG current change (%, negative = inhibition) at 1uM [%]"
1,CCc1ccc(OCC(=O)O/N=C(\N)c2cccnc2)cc1,0.0916
2,CCn1c(SCC(=O)Nc2ccccc2)nc2nc3c(cc2c1=O)COC(C)(C)C3,-12.4
3,Cc1ccc(-c2ccnc3c(Cl)c(C)nn23)cc1,13.3
4,COc1cccc(N2CCN(Cc3nc(N)nc(Nc4ccccc4)n3)CC2)c1,-31.9
5,CCOC(=O)c1cc2c(=O)n3cccc(C)c3nc2n(CCCOC)c1=NC(=O)c1cccnc1,-65.4
6,O=C(Nc1cccc(O)c1)c1ccc(C(=O)c2ccccc2)o1,-1.55
7,Nc1c([N+](=O)[O-])c(=O)sc2ccccc12,2.09
8,O=C(NCC1CCN(Cc2ccccc2Cl)CC1)Nc1cccc(Cl)c1,-62.3
9,O=C(OCc1nnc(-c2ccc(Br)cc2)o1)c1ccco1,-3.17
10,COc1ccccc1CNC(=O)C1CCN(Cc2nc(-c3cccc(Cl)c3)oc2C)CC1,-68.3
11,CSc1cccc(NS(=O)(=O)c2ccc(F)cc2)c1,7.73
12,CCOc1ccc(CCNC(=O)CCc2nnc3ccc(N4CCOCC4)nn23)cc1OCC,7.73
13,COC(=O)c1ccc(/C=N/NC(=O)C2CC(=O)N(c3ccc(F)cc3)C2)cc1 (centres unmarked),16.8
14,COc1cc(OC)c(NC(=O)c2cncn2-c2ccc(F)cc2)cc1Cl,5.23
15,CCOC(=O)c1sc(NC(=S)NC(=O)c2cccc(Cl)c2)c(C(=O)OCC)c1C,1.03
16,COc1ccc(CNS(=O)(=O)c2ccc3c(c2)CC(C)N3C(=O)C2CC2)cc1 (centres unmarked),15.1
17,CCN1/C(=C/C(C)=C/c2sc3ccccc3[n+]2CC)Sc2ccccc21.[I-],10.6
18,COc1cccc(CCN2CCC(CNS(=O)(=O)c3cc(-c4cc(C)no4)ccc3OC)CC2)c1,-66.3
19,O=C(Cc1coc2cc3c(cc12)CCC3)NC1CCCCCCC1,0.112
20,NC(=O)c1oc2ccccc2c1NC(=O)c1ccc(F)cc1,11.1
21,C#CCn1c(=NC(=O)c2ccc(Cl)s2)sc2cccc(OC)c21,14.9
22,CCN(CC)CCN(C(=O)c1ccc2c(c1)OCCO2)c1nc2cc3c(cc2s1)OCO3.Cl,-18.3
